LASV entry inh: qHTS for Inhibitors of binding or entry into cells for Lassa Virus | 300,000 tested, 1.2% active | Potency, µM (series often up to 37.9 µM), for inactives: at the highest dose activity change, negative = inhibition, usual class: inhibitors | Lassa virus pseudotype entry inhibition, cell reporter; calls by dose curve; tested in HEK293 cells; further: potency means the concentration at half of the fitted maximal effect; nearly all actives have a fitted effect of over 50% in size
HCMV inh: qHTS Assay for inhibitors of the human cytomegalovirus (HCMV) | AID 1259415, 2018 | HFF cells, HCMV-luciferase reporter, 72 h; hits give low values | 410,000 tested, 4.5% active | activity change, negative = inhibition, % at 57.5 µM; in the data active means activity change below about -60%; inconclusive means no clear call, values can overlap the other calls; inactive means above about -39%
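HFF cells seeded 16 h at 37C, treated with compounds, infected with luciferase-reporter HCMV at MOI 1 PFU/cell; luciferase read at 72 h post infection, normalized to buffer-only and Salinomycin controls.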
Pf growth 48h: Primary qHTS for delayed death inhibitors of the malarial parasite plastid, 48 hour incubation; P. falciparum luciferase growth in erythrocytes, 48 h; AID 504832, 2011; 310,000 tested, 5.9% active; Potency, µM (highest dose often 28.7 µM), without a hit: top-dose activity change, negative = inhibition, usual class: inhibitors; further: potency means the concentration at half of the fitted maximal effect
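Luciferase-expressing parasites in RBCs, 2% Hct / 0.1% parasitemia final; RPMI 1640 + 0.5% Albumax; 37 C, 5% CO2, one generation; luminescence read-out, lower signal = inhibition.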
MARV entry inh: qHTS for inhibitors of binding or entry into cells for Marburg Virus; 300,000 tested, 1.8% active; Potency, µM (series often up to 37.8 µM), for the others: at the highest dose activity change, negative = inhibition, actives largely listed as inhibitors; Marburg virus pseudotyped entry inhibition, cell reporter; calls by dose curve; tested in HEK293 cells; further: potency means the concentration at half of the fitted maximal effect
HCV inh: qHTS Assay for Inhibitors of Hepatitis C Virus (HCV). Huh7.5.1 HCVcc-Cre infection, luciferase reporter, 44 h. Potency, µM (highest dose often 41.8 µM), inactives show at the top dose activity change, negative = inhibition, hits mostly inhibitors. 340,000 tested, 3.4% active; further: potency means the concentration at half of the fitted maximal effect
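Reporter virus HCVcc-Cre (~0.5 moi) infects cells exposed to compound; seeding density 1,000 cells/well with 4 h settling beforehand. Luminescence, 15 sec read, taken 44 h post-infection following a 15 min RT substrate incubation.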
Pf growth 96h: Primary qHTS for delayed death inhibitors of the malarial parasite plastid, 96 hour incubation; Potency, µM (series often up to 28.7 µM), for the others: top-dose activity change, negative = inhibition, most hits filed as inhibitors; 320,000 tested, 6.9% active; AID 504834, 2011; P. falciparum luciferase reporter growth, 96 h; further: potency means the concentration at half of the fitted maximal effect
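Plates of compound plus infected erythrocytes (2% hematocrit, 0.05% parasitemia final) incubate 96 hours, 37 C, 5% CO2. Detection reagent added; reduced luminescence from the parasites' luciferase reporter flags inhibition.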
* marks the source's active call; other numbers are inactive results; ? = inconclusive; . = no result shown; [ ] = remark or other dose. Hits are enriched below; roughly 14% of the tested compounds scored in any of these assays. Unless noted, the call rests on the fitted dose curve; in most records, active means well fitted inhibition curve with a large enough effect; inconclusive means small, poorly fitted or top-dose-only effect, or another doubt; inactive means no such curve, though single readings can be large or run the other way. On the % scale 0 is the no-effect control and ±100 the full control effect.

SMILES	LASV entry inh	HCMV inh	Pf growth 48h	MARV entry inh	HCV inh	Pf growth 96h
O=C(CN1CCN(Cc2ccc3c(c2)OCO3)CC1)Nc1ccc2[nH]c(=O)[nH]c2c1	-4%	-12	.	?	1%	.
Cc1cc(NC(c2cccnc2)c2ccc3cccnc3c2O)no1 (stereo not drawn)	?	-104*	2.1µM*	?	2.5µM*	4.1µM*
Cc1cc(C)cc(NC(=O)Nc2ccc(-n3ccc(C(F)(F)F)n3)cc2)c1	?	7	12µM*	?	?	?
Cc1cccc(Cl)c1N=CN1c2ccccc2-n2cccc2C1CCc1ccccc1 (stereo not drawn)	.	8	.	.	.	.
Nc1c(C(=O)NCCN2CCOCC2)c2nc3ccccc3nc2n1Cc1ccccc1	1%	-27	?	?	4%	?
CC(C)n1cc(/C=C2\NC(=O)N(c3cccc(Cl)c3)C2=O)c2ccccc21	-22%	10	.	?	?	?
COC(=O)C1=C(c2ccccc2OCc2ccccc2)C[C@@H]2CC[C@H]1N2C(=O)NCc1cccc(C(F)(F)F)c1	.	1	10µM*	.	?	?
COC(=O)CCC(=O)OC1(C)C(=O)C=C2C=C(C3CC3)N(Cc3ccc4c(c3)OCO4)C=C2C1=O (stereo not drawn)	.	5	?	19%[14.2 µM]	-19%	13µM*
CCN1C(=O)S/C(=C/c2ccc(Sc3nc4ccccc4[nH]3)o2)C1=O	?	-65*	-9%	?	?	9.3µM*
Cc1cccc(NC(=O)C2CCCN2S(=O)(=O)c2ccc3c(c2)n(C)c(=O)c(=O)n3C)c1 (stereo not drawn)	-4%[46.1 µM]	6	2%	-27%[46.1 µM]	2%[8.37 µM]	8.3µM*
CCCCC(CC)CNC(=O)CN(C)S(=O)(=O)c1ccc2c(c1)c(=O)n(C)c(=O)n2C (stereo not drawn)	-10%[46.1 µM]	?	.	22%[46.1 µM]	.	.
CCOC(OCC)P(=O)(c1ccccc1)c1ccccc1	6%	26	9%	-2%	10%	12µM*
COc1ccc(C(O)c2nc3ccccc3n2C)cc1OC (stereo not drawn)	-20%	-88*	10%	?	2.8µM*	2%
COc1ccc(CCC(C)NCCc2ccccc2)cc1 (stereo not drawn)	-29%	?	.	?	5%	-17%
Cc1ccc(C)c(S(=O)(=O)Nc2ccc(C(=O)NCCCN(C)C)cc2)c1	.	7	.	.	.	.
CCc1ccc(NC(=O)CCc2c(C)n(C)c3cc(-c4ccccc4C)nn3c2=O)cc1	-16%[46.1 µM]	-2	.	.	.	.
COc1cccc(-c2cn3c(n2)sc2cc(C(=O)NCc4cccs4)ccc23)c1	0%[46.1 µM]	.	.	.	.	.
COc1ccc(NC2=CC(c3ccc(OC)c(OC)c3)N(c3ccc(OC)cc3)C2=O)cc1 (stereo not drawn)	?	8	?	-23%	?	?
COc1ccc(Oc2cc(C)c3cccc(C)c3n2)cc1	-2%	33	.	18%	?	?
CC(C)C[C@H]1C(=O)N2CCCC2[C@]2(O)O[C@](NC(=O)[C@@H]3C=C4c5cccc6[nH]c(Br)c(c56)C[C@H]4N(C)C3)(C(C)C)C(=O)N12 (stereo partly drawn)	.	.	3.4µM*	10µM*	.	?
COc1cccc(CC(=O)OCC(=O)N(C)CC(=O)Nc2ccccc2Cl)c1	.	-31	?	.	3%	?
CCN1CCN(C(=O)Cn2c(-c3cccs3)cc3cc(Cl)ccc32)CC1	-9%[46.1 µM]	-30	.	.	.	.
CCOC(=O)CSc1nc2ccsc2c(=O)n1C1CCN(C(=O)OCC)CC1	-17%	6	?	?	-9%	?
Cc1cc(=O)oc2c(C)c(OC(C)C(=O)NCCN3CCOCC3)ccc12 (stereo not drawn)	0%[46.1 µM]	-16	-20%	12%[46.1 µM]	-4%	-18%
COc1ccc(C(=O)C[n+]2ccc(N(C)C)cc2)cc1	?	-68*	1.2µM*	2%[46.1 µM]	?	?
SMILES	LASV entry inh	HCMV inh	Pf growth 48h	MARV entry inh	HCV inh	Pf growth 96h
O=C(c1ccc(CS(=O)(=O)c2ccc(Br)cc2)o1)N1CCCCCC1	.	?	.	0%	?	-10%
CC(C)(C)CC(C)(C)NC(=O)C(C1CC1)N1C(=O)C(=O)c2ccccc21 (stereo not drawn)	.	22	.	.	.	.
Cc1cccc(NC(=O)c2ccc(OCc3c(C)noc3C)cc2)n1	.	0	?	.	?	-24%
CCOc1cc(/C=C/c2cccc[n+]2C)ccc1O	.	42	9.3µM*	.	1%	8.3µM*
CCOc1ccc(S(=O)(=O)N2CCC(C(=O)N3CCN(c4ccccc4F)CC3)CC2)cc1C	7.1µM*	9	-19%	?	?	2%
COC(=O)C1(CC2CC(c3ccccc3)=NO2)CCN(C(=O)OC(C)(C)C)CC1 (stereo not drawn)	.	-1	.	.	-11%	.
O=C(Cc1ccccc1)Oc1ccc([N+](=O)[O-])cc1	?	-11	-19%	3%	17%	?
CC(CNC(=O)CCC(=O)N1CCOc2ccc(Cl)cc21)c1ccccc1 (stereo not drawn)	.	-7	?	.	-5%	13µM*
CC(C)(O)C1C2OC(=O)C1C1(O)CC3OC34C(=O)OC2C14C (stereo not drawn)	.	-76*	4%	.	18%	-2%
CCN1CCN(c2ncnc3ccc(Br)cc23)CC1	-2%	-67*	11%	-21%	-9%	13%
CC1(OC(=O)C2CCCC2)C(=O)C=C2C=C(c3ccsc3)N(Cc3ccccc3)C=C2C1=O (stereo not drawn)	.	-13	12µM*	12%[14.2 µM]	3%	?
Clc1ccc(-c2noc(CSc3nnc(-c4ccncc4)n3-c3ccccc3)n2)cc1	-28%	-101*	-22%	?	4µM*	.
CCn1c(=O)c(C(=O)Nc2ncccc2C)c(O)c2ccccc21	-9%	?	-12%	?	10µM*	?
COc1ccc(C(=O)Nc2ccc(S(=O)(=O)N3CCc4ccccc43)cc2)cc1	13µM*	-90*	.	?	11µM*	.
Cn1cc([N+](=O)[O-])c(C(=O)Nc2ccc3c(C(F)(F)F)cc(=O)oc3c2)n1	.	-99*	89%	.	?	1%
COc1ccc(Cn2c(SCC(=O)NCc3ccco3)nc3ccsc3c2=O)cc1	-4%	19	13µM*	?	2.5µM*	0%
CC(C)C[C@H](NC(=O)C1OC1C(=O)O)C(=O)NCCCCN=C(N)N (stereo partly drawn)	?	.	.	4.1µM*	.	.
Nc1cc(C(=O)OCC(=O)NNC(=O)c2ccccc2)ccc1Cl	6%[46.1 µM]	-22	-10%	?	-16%	12%
CC(NC(=O)c1cccc(S(=O)(=O)N2CCN(C)CC2)c1)C1CC2CCC1C2 (stereo not drawn)	?	-29	-17%	-24%[46.1 µM]	5%	2%
CCC(c1nnnn1C(C)(C)C)N1CCN(Cc2ccccc2OC)CC1 (stereo not drawn)	.	-72*	-10%	.	1%	3%
O=C(CCS(=O)(=O)c1ccc(Br)cc1)NCCC1=CCCCC1	.	-22	4%	.	5%	41%
Cc1cccc(N2CCN(C(=O)c3c(-c4ccccc4)noc3C)CC2)c1C	?	-12	?	2.5µM*	?	10µM*
